Source: the antibiotic and cytotoxicity screens of Wong et al. (2023)
Out of some 39,000 compounds screened, about 3,300 (8.5%) were called active. This excerpt belongs to a sample that is enriched for actives.

tested on: HepG2; experiment: cytotoxicity call (relative viability < 0.9); details: 10 µM

Compound	cytotoxicity call
COc1ccc(S(=O)(=O)Nc2ccc3c(c2)C(=O)N([C@H](C)CO)C[C@H](C)[C@H](CN(C)Cc2ccc(C(F)(F)F)cc2)OCCCC[C@H](C)O3)cc1	inactive
Nc1ncnc2c1ncn2[C@H]1O[C@@H](CO)[C@H](O)[C@@H]1O	inactive
C[C@H](CO)N1C[C@H](C)[C@@H](CN(C)S(=O)(=O)c2ccc(Cl)cc2)Oc2ccc(NS(C)(=O)=O)cc2CC1=O	inactive
O=C(CC(=O)N1CCOCC1)N1CCOCC1	inactive
COc1ccc2cc1Oc1ccc(cc1)C[C@H]1c3cc(c(OC)cc3CCN1C)Oc1c(OC)c(OC)cc3c1[C@H](C2)N(C)CC3	active
C[C@@H]1CN([C@H](C)CO)C(=O)c2c(c3ccccc3n2C)-c2ccccc2CO[C@@H]1CN(C)Cc1cccc2c1OCCCO2	inactive
CCS(=O)(=O)N1C[C@]2(CCN(CC2)C(=O)c2cccnc2)c2c(n(c3cc(ccc23)OC)C)[C@H]1CO	inactive
C[C@@H]1CN([C@@H](C)CO)C(=O)c2cccc(NC(=O)c3ccc(-c4nccs4)cc3)c2O[C@H]1CN(C)C(=O)Nc1ccc2c(c1)OCO2	inactive
C[C@@H]1CCCCO[C@H](CN(C)S(=O)(=O)c2ccc(Cl)cc2)[C@@H](C)CN([C@@H](C)CO)C(=O)c2cc(NS(=O)(=O)c3ccc(F)cc3)ccc2O1	inactive
C[C@@H]1CCCCO[C@@H](CN(C)C(=O)CCC(F)(F)F)[C@@H](C)CN([C@@H](C)CO)C(=O)c2cc(NC(=O)Nc3ccc4c(c3)OCO4)ccc2O1	inactive
Cc1ccccc1S(=O)(=O)N1C[C@H](O)COC[C@@H]2O[C@@H](CC(=O)NCCc3ccccc3)CC[C@H]21	inactive
C[C@@H]1CN([C@@H](C)CO)C(=O)Cc2cc(NC(=O)CCC(F)(F)F)ccc2O[C@H]1CN(C)Cc1ccc(Oc2ccccc2)cc1	active
Cc1ccc(CN)cc1Cl	inactive
COc1ccc(S(=O)(=O)Nc2ccc3c(c2)C(=O)N([C@@H](C)CO)C[C@@H](C)[C@@H](CN(C)S(=O)(=O)c2ccccc2)O3)cc1	inactive
COc1ccc(S(=O)(=O)Nc2ccc3c(c2)C(=O)N([C@@H](C)CO)C[C@@H](C)[C@H](CN(C)C(=O)Nc2c(C)noc2C)OCCCC[C@H](C)O3)cc1	inactive
O=C1O[C@H](c2ccccc2)[C@H](c2ccccc2)N2[C@H]1[C@@H](C(=O)NC[C@@H](O)c1ccccc1)[C@]1(C(=O)Nc3ccc(C#CC4(O)CCCCCC4)cc31)[C@H]2c1ccccc1OCCO	inactive
C[C@@H]1CN([C@@H](C)CO)C(=O)c2cc(C#CC3(O)CCCC3)cnc2O[C@H]1CN(C)C(=O)Cc1ccncc1	inactive
Cc1ccc(S(=O)(=O)N(C)C[C@H]2OCCCC[C@H](C)Oc3ccc(NC(=O)Cc4ccccc4)cc3C(=O)N([C@H](C)CO)C[C@H]2C)cc1	inactive
CCCNc1nc(=O)c(C)n[nH]1	inactive
C[C@H]1CN([C@@H](C)CO)C(=O)Cc2cc(NC(=O)Nc3ccc(C(F)(F)F)cc3)ccc2O[C@@H]1CN(C)Cc1ccc(C(=O)Nc2ccccc2N)cc1	inactive
COc1ccc(NC(=O)Nc2ccc3c(c2)C(=O)N([C@@H](C)CO)C[C@@H](C)[C@H](CN(C)Cc2ccc(C(F)(F)F)cc2)OCCCC[C@H](C)O3)cc1	inactive

Compound	cytotoxicity call
C[C@H]1CC[C@@H]2C(C(=O)O[C@H]3[C@H]4O[C@@]4(C)[C@H]4[C@@H](O[C@H]5O[C@@H](CO)[C@@H](O)[C@@H](O)[C@@H]5O)OC=C[C@@]34O)=CO[C@H](O[C@H]3O[C@@H](CO)[C@@H](O)[C@@H](O)[C@@H]3O)[C@@H]21	inactive
C[C@H]1CCCCO[C@@H](CN(C)C(=O)NC2CCCCC2)[C@@H](C)CN([C@@H](C)CO)C(=O)c2cc(NC(=O)Nc3ccc(C(F)(F)F)cc3)ccc2O1	active
O=C(C[C@H]1CC[C@H]2NC[C@@H](O)COC[C@@H]2O1)NCCN1CCCC1	inactive
C[C@H]1CN([C@@H](C)CO)C(=O)Cc2cc(NC(=O)Nc3ccc(C(F)(F)F)cc3)ccc2O[C@@H]1CN(C)Cc1ccc(C(F)(F)F)cc1	inactive
Cc1ccc2nccc(C(=O)N3CCC[C@@H](Cn4cc(C(C)(C)N)nn4)C3)c2c1	inactive
C[C@H](CO)N1C[C@H](C)[C@@H](CN(C)C(=O)NC2CCCCC2)OCCCC[C@H](C)Oc2ccc(NC(=O)CCC(F)(F)F)cc2C1=O	inactive
COc1ccc(NC(=O)Nc2ccc3c(c2)C(=O)N([C@H](C)CO)C[C@H](C)[C@@H](CN(C)C(=O)CCC(F)(F)F)OCCCC[C@@H](C)O3)cc1	inactive
N=C1SCCN1CC(=O)O	inactive
Cc1ccc(-c2nc(-c3ccc(Cl)cc3)cs2)cc1F	inactive
C[C@@H]1CN([C@@H](C)CO)C(=O)c2cc(NS(=O)(=O)c3ccc(Cl)cc3)ccc2O[C@@H](C)CCCCO[C@@H]1CN(C)C(=O)NC1CCCCC1	inactive
COc1ccc(NC(=O)N(C)C[C@H]2OCCCC[C@H](C)Oc3ccc(NC(=O)C4CCCCC4)cc3C(=O)N([C@H](C)CO)C[C@@H]2C)cc1	inactive
CO[C@@H]1CN(C)C(=O)c2cc(NC(=O)NC3CCCCC3)ccc2OC[C@@H](C)N(CCc2ccccc2)C[C@H]1C	active
C[C@@H]1CN([C@H](C)CO)C(=O)Cc2cc(NS(=O)(=O)c3ccc(Cl)cc3)ccc2O[C@H]1CN(C)Cc1ccc(Cl)c(Cl)c1	inactive
C[C@@H]1CCCCO[C@@H](CN(C)CC2CC2)[C@H](C)CN([C@@H](C)CO)C(=O)c2cc(NS(=O)(=O)c3ccc(Cl)cc3)ccc2O1	inactive
C[C@H](CO)N1C[C@H](C)[C@H](CN(C)Cc2ccc(Cl)c(Cl)c2)OCCCC[C@H](C)Oc2ccc(NC(=O)NC3CCCCC3)cc2C1=O	active
C[C@H](CO)N1C[C@H](C)[C@@H](CN(C)C(=O)Nc2cccc3ccccc23)Oc2c(NS(=O)(=O)c3cccs3)cccc2C1=O	inactive
C[C@@H]1CN([C@H](C)CO)C(=O)Cc2cc(NC(=O)Nc3ccc(C(F)(F)F)cc3)ccc2O[C@H]1CN(C)C(=O)Nc1ccccc1	inactive
C[C@@H]1CN([C@H](C)CO)C(=O)c2cc(N(C)C)ccc2O[C@@H](C)CCCCO[C@@H]1CN(C)S(C)(=O)=O	inactive
COc1ccc(S(=O)(=O)Nc2ccc3c(c2)C(=O)N([C@H](C)CO)C[C@H](C)[C@@H](CN(C)Cc2ccc(Cl)c(Cl)c2)OCCCC[C@H](C)O3)cc1	active
C[C@@H]1CCCCO[C@@H](CN(C)C(=O)C2CCCCC2)[C@H](C)CN([C@@H](C)CO)C(=O)c2cc(NS(=O)(=O)c3ccccc3)ccc2O1	active
